Screening data from PubChem BioAssay.
SW480 rerep: A quantitative high throughput screen for small molecules that induce DNA re-replication in SW480 colon adenocarcinoma cells | SW480 DNA re-replication, Hoechst DNA content imaging, 48 h | Potency, µM (highest dose often 46.1 µM), inactives show at the highest dose re-replication activation, actives largely listed as activators | actives 1.8% (n = 340,000); also: potency is read from the fitted curve at half-maximal effect; % of control where 0% means no effect; nearly all actives have a fitted effect of over 55% in size
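First, 250 cells per well were seeded. Next, compound or vehicle (23 nL) was pinned in, plates sat 48 hr at 37 C. Finally Hoechst was added for 40 min before fluorescence scanning.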
BCR signal inh: qHTS Assay to Find Inhibitors of Chronic Active B-Cell Receptor Signaling | actives 0.05% (n = 340,000) | ABC-DLBCL IkBa-CBG/CBR reporter, luminescence ratio, 4 h | Potency, µM (titrated, usually from 46.1 µM), inactives show top-dose activity change, negative = inhibition, actives largely listed as inhibitors | AID 493014, 2011; active = well fitted inhibition curve with a large enough effect in the signal ratio, with a control signal flat, not every such curve was filed as active; inconclusive = small, poorly fitted or top-dose-only effect, or effect the other way, or a change in a side signal; the % refers to the signal ratio;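 also: potency is read from the fitted curve at half-maximal effect; plate controls were basal doxycycline-induced cells for no effect and cells given 10 µM MG132 for full effect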
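TMD8 ABC-DLBCL cells carrying doxycycline-inducible green luciferase fused to IkappaBalpha plus unfused red luciferase were exposed to compounds (up to 46 uM) for 4 hrs at 37C. Activity came from the overlap-corrected green/red luminescence ratio.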
Giardia kill: Small Molecules that selectively kill Giardia lamblia: qHTS | Giardia lamblia trophozoite viability | activity change, % at 7.66 µM, hits read low | actives 0.15% (n = 340,000); in the data active = activity change below about -80%; inconclusive = between about -30% and that limit;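 also: parasites exposed to compound for two days anaerobically before the ATP read; % is scaled to controls: 0 for no effect and ±100 for the full control effect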
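Each well holds 100 Giardia trophozoites and compound. After two days (48 hrs) at 37 deg C in anaerobic conditions, ATP is quantified by luminescence.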
VP16 counter: VP16 counterscreen qHTS for inhibitors of ROR gamma transcriptional activity. AID 2546, 2010. Potency, µM (titrated, usually from 53.6 µM), inactives show top-dose activity, negative = inhibition, actives largely listed as inhibitors. Drosophila S2 Gal4-VP16 UAS-luciferase, luminescence, 20 h. actives 3.5% (n = 310,000);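 also: Gal4-VP16 expression switched on by copper sulfate through the metallothionein promoter; potency is read from the fitted curve at half-maximal effect; % is scaled to controls: 0 for no effect and ±100 for the full control effect; nearly all actives have a fitted effect of over 50% in size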
MCF10A rerep: A quantitative high throughput screen for small molecules that induce DNA re-replication in MCF 10a normal breast cells; MCF 10A DNA re-replication, Hoechst nuclear intensity, 48 h; Potency, µM (top dose mostly 46.1 µM), for inactives: at the highest dose activity, positive = re-replication, usual class: activators; actives 2.9% (n = 350,000); also: potency is read from the fitted curve at half-maximal effect; % of control where 0% means no effect; nearly all actives have a fitted effect of over 50% in size
RORgamma inh: qHTS for inhibitors of ROR gamma transcriptional activity. Drosophila S2 Gal4-RORgamma UAS-luciferase reporter, 20 h. Potency, µM (series often up to 53.6 µM), without a hit: top-dose activity change, negative = inhibition, hits mostly inhibitors. actives 5.4% (n = 310,000); also: potency is read from the fitted curve at half-maximal effect; % is scaled to controls: 0 for no effect and ±100 for the full control effect; nearly all actives have a fitted effect of over 60% in size
Target sequence (P51450 whole entry, looked up, the tested form may be a part): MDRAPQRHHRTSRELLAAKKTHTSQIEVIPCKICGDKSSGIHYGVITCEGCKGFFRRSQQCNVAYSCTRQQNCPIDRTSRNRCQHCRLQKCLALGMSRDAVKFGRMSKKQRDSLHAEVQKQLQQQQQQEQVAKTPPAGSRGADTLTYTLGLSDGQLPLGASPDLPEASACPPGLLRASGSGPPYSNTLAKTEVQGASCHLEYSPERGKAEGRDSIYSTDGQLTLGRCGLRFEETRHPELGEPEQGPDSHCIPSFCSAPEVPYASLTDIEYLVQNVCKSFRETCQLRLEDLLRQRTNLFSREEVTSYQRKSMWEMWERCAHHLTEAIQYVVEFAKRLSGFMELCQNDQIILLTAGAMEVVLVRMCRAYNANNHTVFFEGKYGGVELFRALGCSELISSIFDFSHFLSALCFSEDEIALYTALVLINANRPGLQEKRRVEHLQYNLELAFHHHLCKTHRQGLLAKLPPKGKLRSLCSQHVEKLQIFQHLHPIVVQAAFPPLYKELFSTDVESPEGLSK
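Using a luciferase readout, inhibitors were identified by reduced reporter activity in Drosophila cells coexpressing a copper-inducible Gal4–ROR gamma fusion and UAS-driven Photinus luciferase, incubated 20 hr after 700 uM copper sulfate.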
The depositor's hits bear a star; ? = inconclusive; . = no result shown; [ ] = dose if it differs, or a comment. In the library only some 8.3% were active in any assay of this set; here they are far more common. Unless noted, calls follow the shape of the dose curve; as a rule, active = well fitted curve in the direction sought with a large enough effect; inconclusive = small, poorly fitted or top-dose-only effect, or another doubt; inactive = no such curve, though single readings can be large; an effect the other way counts as inactive or inconclusive.

SMILES	SW480 rerep	BCR signal inh	Giardia kill	VP16 counter	MCF10A rerep	RORgamma inh
CC1CCc2c(sc3nc(C4CC4)nc(N4CCN(C(=O)c5ccco5)CC4)c23)C1 (configuration not stated)	?	.	20	.	16µM*	.
COC(=O)[C@@]1(Cc2ccc(OC)cc2)[C@@H]2C(=CC(=O)[C@H]2CC(=O)C(=O)N(C)C)CN1C(=O)c1ccccc1	?	?	-6	?	?	?
CCC(C)N1C(=O)N(c2cccc(Cl)c2)C(C)(O)CC1(C)C (configuration not stated)	-13%	-3%	-20	26%	10%	5µM*
CCN(CC)S(=O)(=O)c1ccc(C(=O)NC(=S)N(CCC#N)Cc2cccnc2)cc1	-6%	0%	-16	11µM*	-1%	3.5µM*
C/C(=N\NC(=O)CC#N)c1cc2ccc(O)cc2oc1=O	21µM*	?	-17	-2%	9.2µM*	-1%
CC(=O)N1CC[n+]2c(-c3ccc(Cl)cc3)csc21	-3%	-12%	-10	3%	3%	-3%
CCCC(C(=O)NC1CCCC1)N(Cc1ccccc1)C(=O)c1snc(C(N)=O)c1N (configuration not stated)	?	6%	-19	-18%	8%	-16%
CCOC(=O)C1(Cc2cccc(Cl)c2)CCCN(C(=O)C2CC2)C1 (configuration not stated)	-1%	0%	21	-10%	0%	17%
O=C(c1ccc2c(=O)n(C3CCCC3)c(=S)[nH]c2c1)N1CCCCCC1	-3%	?	3	1µM*	-1%	1.3µM*
CC(=O)c1c(Cl)nc2cccc3c2c1-c1ccccc1C3=O	7%[1.84 µM]	5%	-8	-17%	-27%	-7%
O=c1c2c(nc3nc(NCc4ccccc4Cl)[nH]n13)CCC2	.	2%	.	-3%	.	-16%
CCN1C(=O)c2cccc3c(NC(=O)c4ccc5c(c4)OCCO5)ccc1c23	?	-1%	4	-15%	26µM*	-2%
CNC(=O)/C(C#N)=C/c1c(N2CC(C)OC(C)C2)nc2ccccn2c1=O (configuration not stated)	?	5%	-28	1%	7.3µM*	-11%
COc1ccc(NC(=O)C(=O)c2cn(CC(=O)N3CCCC3)c3ccccc23)cc1	0.46µM*	?	21	22%	?	19%
CCOC(=O)C1=C(Cc2ccc(C)cc2)C(=O)c2ccccc2C1=O	.	?	.	?	.	11µM*
COc1ccc(CN(Cc2ccccc2)C(=O)c2ccno2)cc1COc1ccc(NC(C)=O)cc1	.	.	11	.	.	.
COc1cc(/C=C/C(=O)OCC(=O)NC(=O)NC2CCCCC2)ccc1OC(F)F	-10%	-1%	-8	-11%	0%	4%
Cc1cccc(Cn2nc(C(C)(C)C)cc2C(=O)N2CCOCC2)c1	-3%	0%	11	-13%	-4%	19%
Cc1cc(NC(=O)CC(C)C)c(=O)n(Cc2cccc(F)c2)c1	1%	0%	15	5%	5%	-7%[1.91 µM]
CCN(C(=O)c1ccco1)c1nc(-c2ccc(OC)cc2)cs1	0%	?	22	-6%	15%	52%
CCc1cc(-c2n[nH]c(=S)n2CC)cs1	0%	?	1	10µM*	5%	?
COc1ccc(C(=O)N2N=C(c3cccc(OC)c3)CC2(O)C(F)(F)F)cc1 (configuration not stated)	-42%	-15%	0	-68%	?	11µM*
COc1ccc(/C=C/C(=O)NCC2COc3ccccc3O2)c(OC)c1 (configuration not stated)	25%	1%	-4	?	3%	13%
CCCCC(=O)Nc1ccc(NC(=O)c2ccccc2[N+](=O)[O-])cc1OC	-2%	?	2	-2%	-3%	-1%
CC(/C=C1\SC(=S)N(NC(=O)c2cccc(O)c2)C1=O)=C\c1ccccc1	-5%	?	11	?	12µM*	34%
SMILES	SW480 rerep	BCR signal inh	Giardia kill	VP16 counter	MCF10A rerep	RORgamma inh
Cc1ccccc1-n1nc(-c2cccnc2)cc1C(=O)N/N=C/c1ccncc1	-12%	-13%	6	-13%	3%	-6%
CN(C(=O)C1CCC(=O)N(CCc2ccc(Cl)cc2)C1)C1CCOCC1 (configuration not stated)	-5%	1%	-3	-5%	1%	5%
Cc1ccc(-c2c(C(=O)N/N=C/c3cccs3)nnn2-c2nonc2N)cc1	-3%	?	4	5.6µM*	?	7.1µM*
COc1ccccc1-n1cnc(N)c1C(C)=O	11%	?	-11	0%	-10%	-9%
COc1ccccc1C(=O)NCC1CCN(c2ccc(S(=O)(=O)N3CCOCC3)cc2)CC1	2%	22%	14	10%	6.5µM*	1%
CCCCC(=O)NC(Nc1sc2c(c1C(N)=O)CCCC2)(C(=O)OCC)C(F)(F)F (configuration not stated)	2.9µM*	-1%	3	-6%	-9%	0%
CC(C)(C)c1ccc(C(=O)NCCCN2CCN(CCCNC(=O)c3ccc(C(C)(C)C)cc3)CC2)cc1	?	3%	-1	13µM*	16µM*	7.1µM*
O=c1c2sc(-c3ccccc3)cc2nc2n1CCC2	-6%	?	-24	?	3%	2.5µM*
Cc1ccsc1/C=N/NC(=O)CNC(=O)c1cccc([N+](=O)[O-])c1C	-1%	0%	-1	-5%	1%	14%
CCc1ccc(-c2nc(SCC(=O)N(CC)C3CCS(=O)(=O)C3)n[nH]2)cc1 (configuration not stated)	-13%	?	-4	.	1%	.
Cc1c(CCC(=O)O)c(=O)oc2cc3occ(-c4ccc(Cl)cc4)c3cc12	5%	?	-17	-3%	?	12%
CCOC(=O)[C@H]1[C@H]2COc3cc(OC)ccc3[C@@H]2N2C(=O)CN(Cc3ccc(C)cc3)C(=O)[C@@]12C	-6%	?	12	.	?	.
O=C(Nc1ncccc1O)c1ccc(OCC2CCCO2)cc1 (configuration not stated)	?	-8%	23	?	0%	10µM*
c1coc(-c2nnc(-c3ccco3)nn2)c1	4µM*	?	-26	?	-16%	?
Clc1ccc(-c2cn3cc(Cl)ccc3n2)cc1	-10%	?	-19	13µM*	13%	10µM*
C[C@H](CO)N1C[C@H](C)[C@@H](CN(C)Cc2ccncc2)Oc2c(NS(=O)(=O)c3ccccc3)cccc2C1=O	-1%	?	-19	.	1%	.
O=C(NC1CC(=O)N(c2ccccc2)C1)c1ccc(S(=O)(=O)N2CCOCC2)cc1 (configuration not stated)	.	22%	.	.	.	.
Cc1cccc(C)c1NC(=S)NCc1ccccc1	-1%	1%	1	0%	-2%	19%
CCOCC(=O)Nc1ccccc1C(=O)OCC	-7%	?	6	.	-1%	2%[0.365 µM]
